Compound activity as filed in PubChem BioAssay.
This is a sample that favours compounds with a hit; in the whole collection about 10% have one here.
FLuc inh: Photinus pyralis luciferase inhibition; P08659; purified P. pyralis luciferase, luminescence, biochemical; 76,000 tested, 2.5% active; Potency, µM (series often up to 115 µM), most hits filed as inhibitors; AID 1347043; note: nearly all actives have a fitted effect of over 65% in size
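Biochemical qHTS: compound (6-point titration) added to 10uM D-luciferin plus 10uM ATP in Tris acetate pH 7.5 buffer with Mg, Tween-20 and BSA, then purified enzyme at 10nM; light output imaged.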
NIH3T3 tox: NIH 3T3 cell cytotoxicity. NIH 3T3 viability, CellTiter-Glo ATP luminescence, 48-72 h. Potency, µM (titrated, usually from 96.7 µM), hits mostly inhibitors. 94,000 tested, 4.3% active. AID 1345082; note: nearly all actives have a fitted effect of over 55% in size
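Cytotoxicity was measured by CellTiter-Glo ATP luminescence after 48 or 72 h compound exposure at 37 °C. Mouse NIH 3T3 fibroblasts were seeded at 400 cells/well and dosed by 23 nL pin transfer.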
HEK cytotox: kills HEK 293 cells; HEK 293 viability, ATP luminescence (CellTiter-Glo), 48-72 h; 94,000 tested, 6.6% active; Potency, µM (series often up to 115 µM), usual class: inhibitors; note: nearly all actives have a fitted effect of over 60% in size
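ATP-coupled CellTiter-Glo luminescence served as viability read-out, recorded 10 min after reagent addition at room temperature. HEK 293 cells, 250 cells/well, had been incubated with pintool-transferred compound for 48 or 72 hr at 37 degree Celsius.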
hNpr1 antagonist: human Npr1 receptor antagonism. P16066. HEK293 hNpr1 GloSensor cGMP, ANP-stimulated luminescence. Potency, µM (series often up to 46.3 µM), hits mostly inhibitors. 76,000 tested, 1.6% active. AID 1347048; calls by dose curve; note: nearly all actives have a fitted effect of over 60% in size
Target sequence (P16066 whole entry, looked up): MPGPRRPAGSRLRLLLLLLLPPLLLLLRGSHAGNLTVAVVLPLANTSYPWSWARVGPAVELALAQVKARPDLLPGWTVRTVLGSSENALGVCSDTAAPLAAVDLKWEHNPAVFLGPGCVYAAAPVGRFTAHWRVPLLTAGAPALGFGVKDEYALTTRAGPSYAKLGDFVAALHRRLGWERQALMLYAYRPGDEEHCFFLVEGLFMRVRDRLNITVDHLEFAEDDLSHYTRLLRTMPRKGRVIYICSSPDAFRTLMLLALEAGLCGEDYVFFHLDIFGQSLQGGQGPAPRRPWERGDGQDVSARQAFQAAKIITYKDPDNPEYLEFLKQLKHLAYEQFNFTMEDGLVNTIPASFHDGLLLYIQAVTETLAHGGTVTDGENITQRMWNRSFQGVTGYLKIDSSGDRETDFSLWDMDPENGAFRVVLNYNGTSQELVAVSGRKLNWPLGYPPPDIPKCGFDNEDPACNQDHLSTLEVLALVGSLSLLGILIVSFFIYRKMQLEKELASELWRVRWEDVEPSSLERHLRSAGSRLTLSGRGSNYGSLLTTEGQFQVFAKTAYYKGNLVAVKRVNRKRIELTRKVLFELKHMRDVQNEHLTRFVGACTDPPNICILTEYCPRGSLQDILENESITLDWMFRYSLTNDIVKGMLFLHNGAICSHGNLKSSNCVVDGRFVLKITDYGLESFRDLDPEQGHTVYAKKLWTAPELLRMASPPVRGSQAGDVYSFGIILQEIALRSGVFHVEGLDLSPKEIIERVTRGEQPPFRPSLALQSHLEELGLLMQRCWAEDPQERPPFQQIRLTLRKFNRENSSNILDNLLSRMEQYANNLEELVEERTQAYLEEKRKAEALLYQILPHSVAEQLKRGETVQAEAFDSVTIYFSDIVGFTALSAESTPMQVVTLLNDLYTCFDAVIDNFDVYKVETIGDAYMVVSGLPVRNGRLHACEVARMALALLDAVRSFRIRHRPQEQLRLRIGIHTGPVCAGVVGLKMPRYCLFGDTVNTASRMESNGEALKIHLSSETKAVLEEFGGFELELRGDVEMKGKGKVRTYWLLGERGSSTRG
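Compound pre-incubated 30 min at room temperature on GloSensor-loaded HEK293 cells stably carrying hNpr1 and the pGS-40F cGMP biosensor. Stimulation uses hNppA at 0.1 nM final; luminescence is taken at baseline and 20 min post-agonist.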
GPT2 inhibitor: GPT2 alanine aminotransferase inhibition; Q8TD30; Recombinant GPT2, coupled pyruvate oxidase/HRP Amplex Red fluorescence; Potency, µM (doses to about 57.7 µM), most hits filed as inhibitors; 100,000 tested, 0.25% active; note: nearly all actives have a fitted effect of over 60% in size
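Fluorescence of coupled pyruvate oxidase/HRP/Amplex Red system (50uM Amplex, 30 min, dark) reports pyruvate formed by GPT2. Enzyme reaction: 10ng/uL GPT2, 2mM L-alanine, 250uM a-KG, 30 min room temperature, pH 7.5; 50uM AOA control.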
Hits are given with their value; 0 = inactive; ? = inconclusive; - = no result given; ! = a repeat was not active; [ ] = another dose, or the depositor's remark. Unless noted, calls come from the whole dose curve; as a rule, active = well fitted curve in the direction sought with a large enough effect; inconclusive = small, poorly fitted or top-dose-only effect, or another doubt; inactive = no such curve, though single readings can be large; an effect the other way counts as inactive or inconclusive.

SMILES	FLuc inh	NIH3T3 tox	HEK cytotox	hNpr1 antagonist	GPT2 inhibitor
COc1ccc(C(=O)N2CCC3(CC2)OC(=O)N(Cc2ccccc2)C3(C)c2cccnc2)cc1 (stereo not drawn)	0	?	0	0	0
O=C(CN1C(=O)COc2ccc(C(=O)COc3ccccc3F)cc21)NC1CCCCC1	0	0	0	0	0
CSc1ccc(-c2cccc(C(=O)NCC(=O)NCc3ccc4c(c3)OCO4)c2)cc1	-	0	?	-	0
O=C(NCc1ccc(F)cc1F)C1CCN(C(=O)c2ncn3c2COC(c2ccccc2)C3)CC1 (stereo not drawn)	35µM	0	0	0	0
COc1ccc(C(=O)N[C@@H]2CN(C(=O)Nc3ccc(F)cc3)CCC[C@H]2O)cc1	?	100µM	?	0	0
Cc1ccccc1C(=O)N1CCN(C(=O)c2nnn3c2COC(c2ccccc2)C3)CC1 (stereo not drawn)	0	0	?	0	0
COc1ccc(CN2CCC3(C2)C(=O)N(c2ccccc2)c2ccccc23)cc1 (stereo not drawn)	-	?	50µM	-	0
COc1ccc(CN2CCC3(C2)C(=O)N(C)c2ccccc23)cc1 (stereo not drawn)	0	?	?	0	0
Cc1nc(C(=O)N2CCCC(CCc3cccc(C(F)(F)F)c3)C2)c(C)o1 (stereo not drawn)	0	?	25.1µM	0	0
CC(=O)N1CCN(C(=O)c2cc(-c3ccc(F)cc3)c3nncn3n2)CC1	-	0	0	-	0
Cc1csc(NC(=O)c2ccc3c(c2)OCCN(CCC(F)(F)F)C3)n1	?	?	79µM	0	0
Cc1nccn1CCNC(=O)c1ccc(N2CC3CC(C2)[C@H]2CCCC(=O)N2C3)nc1 (stereo partly drawn)	0	0	0	0	0
COc1ccc(CNC(=O)C2CCCN(c3nccc(Nc4ccc(C)cc4)n3)C2)cc1 (stereo not drawn)	-	?	10µM	-	0
COc1cccc(OCc2nc3c(n2Cc2ccccc2)C(=O)N(Cc2cccc(Cl)c2)CCN3)c1	0	?	25.1µM	0	0
O=C(Nc1ccc(-c2cccc(F)c2)cc1)C1CCCN1Cc1cnc[nH]1 (stereo not drawn)	?	?	0	0	0
O=[S+]([O-])(NCC1CN(Cc2ccc3c(c2)CCO3)CC12CN(c1ccccc1)C2)c1ccccc1 (stereo not drawn)	0	?	?	0	0
Cn1nccc1C(=O)NCC1Cn2cccc2CN1Cc1ccccc1 (stereo not drawn)	0	?	79µM	0	0
N[C@@H]1CC[C@H](C(=O)N2CCC(Oc3cccc(C(F)(F)F)c3)CC2)C1	0	?	45µM	0	0
Cc1cccc(-n2nc(C)c(CCC(=O)N(C)C(C)C)c2Oc2ccccc2C)c1	0	28.2µM	?	?	0
COc1ccc(CC(=O)N[C@@H]2CN(c3ccccn3)C[C@H]2CN(C)C)cc1	0	0	0	0	0
Cc1ccc(NC(=O)c2nc3sccn3c2-c2ccncc2)cc1	-	?	112µM	-	0
CN(Cc1ccc(F)cc1)Cc1cnc(S(C)(=O)=O)n1CCCc1ccccc1	0	?	20µM	0	0
CC(C)c1nc2c(c(-c3ccc(O)cc3)n1)CCN(C(=O)Cc1cccc(Cl)c1)CC2	-	?	?	-	0
COc1ccc(CCC(=O)Nc2nc3ccc(Cl)cc3s2)cc1OC	-	-	-	-	0
CC(=O)Nc1cccc(-c2n[nH]c3c2CC(=O)N(CC2CC2)C3)c1	0	?	?	0	0
SMILES	FLuc inh	NIH3T3 tox	HEK cytotox	hNpr1 antagonist	GPT2 inhibitor
CC(N)(Cc1ccc(O)c(O)c1)C(=O)O (stereo not drawn)	-	-	-	-	8.91µM
Cc1nc2c(OCC(=O)OC(C)(C)C)cccn2c(=O)c1-c1cc(C)n(-c2ccc(Cl)cc2)n1	0	?	?	0	0
Cc1cc(OCCN(C)C)c(C)c2c1CC[C@@H]([C@H](C)C(=O)NCc1cccs1)C2	0	63µM	56µM	0	0
O=C(Cn1c(=O)oc2ccccc21)N1CCCC(Cc2noc(-c3ccccc3)n2)C1 (stereo not drawn)	39.8µM	0	?	0	0
COc1ccc(-c2cn3c(n2)CO[C@@H](CNCc2ccc(Cl)cc2)C3)cc1	63µM	100µM	89µM	?	0
COc1ccc(-c2ccnc(N[C@H]3CO[C@H]4[C@@H]3OC[C@H]4OCC(=O)N(C)C)n2)cc1	0	?	?	0	0
CCNC(=O)N1CCCC(c2noc(COc3ccccc3F)n2)C1 (stereo not drawn)	35µM	0	0	0	0
CCc1nccc(CN2CCC(c3nn(C)c(=O)n3CC)CC2)n1	0	0	0	0	0[11.5 µM]
CC1=C[C@@H](CNCc2cccnc2)[C@H](C(C)C)C[C@H]1Cc1nnc(-c2ccncc2)o1	0	?	?	0	0
Cc1c(-c2ccccc2F)[nH]c2ccc(CNC(=O)CCN3CCCC3=O)cc12	28µM	0	?	0	0
CNC(=O)c1cccc(-c2cnc3[nH]cc(CC(=O)Nc4ccccc4C)c3c2)c1	?	?	?	0	0
COc1ccc(NC(=O)c2nc3sccn3c2-c2ccccc2)cc1	-	?	?	-	0
O=[S+]([O-])(NC1CCN(Cc2cccc(-c3cccs3)c2)CC1)c1cccc(C(F)(F)F)c1	-	8.9µM	?	-	0
Cc1nn(C)c2c1C(c1ccc(C(F)(F)F)cc1)C(C#N)=C(N)O2 (stereo not drawn)	-	-	-	-	15µM!
C#CCN(Cc1nc(-c2ccc(OC)c(C)c2OC)oc1C)C1CCCCC1	0	?	?	0	0
CCCNC(=O)N1CCCC(c2nc(CCOc3ccc(F)cc3)no2)C1 (stereo not drawn)	-	?	?	-	0
COc1cccc(CNC(=O)c2nc3cccnc3n(Cc3ccccc3)c2=O)c1	-	?	?	-	0
COc1ccc(C(C)NC(=O)C2CCN(C(=O)c3ncn4c3COC(c3ccccc3)C4)CC2)cc1 (stereo not drawn)	28.2µM	0	0	0	0
O=C(Nc1cccc(Cl)c1)C1CCCCN1Cc1ccc(-c2cccs2)cc1 (stereo not drawn)	-	?	28µM	-	0
C[C@H]1COC2=C1C(=O)C(=O)c1c2ccc2c1CCCC2(C)C	-	-	-	-	17µM
O=C(N[C@@H]1CCNC[C@H]1O)c1cccc(-c2ccc(OC(F)(F)F)cc2)c1	0	18µM	?	0	0
